About 7,900 targets were measured; listed, in parts, are those with a hit and a random draw of the rest. About 0.6% of all pairs of compound and target were hits.
Assays:
Experiment in all cases: log2 fold change, soluble protein after heating vs DMSO (PISA); higher = thermal stabilisation; K562 cells, 10 uM, 30 min; active = over 0.2 and 3.5 SD of the protein, either way, in both replicates (recomputed)
[1] = molecular target: YAE1 (UniProt Q9NRH1)
Summary of the method: (§1)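 K562 cells at 2×10^6 cells/mL were treated with 10 μM compound for 30 min. Aliquots were heated for 3 min across 48°C-58°C, pooled, and extracted in PBS with 0.5% NP-40 at 4°C; soluble protein was the supernatant after 21,000xg for 90 min. Soluble protein was quantified by TMTpro 16plex LC-MS/MS with channel sums equalised, and reported as log2 fold change in thermal stability against DMSO controls, with values from duplicates.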

[2] = molecular target: YBX1 (UniProt P67809)
Summary of the method: as §1

[3] = molecular target: YES1 (UniProt P07947)
Summary of the method: as §1

[4] = molecular target: YIPF4 (UniProt Q9BSR8)
Summary of the method: as §1

[5] = molecular target: YIPF5 isoform 3 (UniProt Q969M3)
Summary of the method: as §1

[6] = molecular target: YIPF6 (UniProt Q96EC8)
YIPF6, sequence (Q96EC8 whole entry, looked up): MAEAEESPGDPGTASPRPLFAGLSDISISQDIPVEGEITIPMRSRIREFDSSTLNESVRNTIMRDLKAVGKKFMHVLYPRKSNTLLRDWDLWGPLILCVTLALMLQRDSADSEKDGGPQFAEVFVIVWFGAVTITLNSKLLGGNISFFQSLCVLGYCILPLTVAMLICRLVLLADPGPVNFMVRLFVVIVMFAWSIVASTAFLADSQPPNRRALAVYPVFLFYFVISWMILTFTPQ
Summary of the method: as §1

[7] = molecular target: YLPM1 (UniProt P49750)
YLPM1, sequence (P49750 whole entry, looked up): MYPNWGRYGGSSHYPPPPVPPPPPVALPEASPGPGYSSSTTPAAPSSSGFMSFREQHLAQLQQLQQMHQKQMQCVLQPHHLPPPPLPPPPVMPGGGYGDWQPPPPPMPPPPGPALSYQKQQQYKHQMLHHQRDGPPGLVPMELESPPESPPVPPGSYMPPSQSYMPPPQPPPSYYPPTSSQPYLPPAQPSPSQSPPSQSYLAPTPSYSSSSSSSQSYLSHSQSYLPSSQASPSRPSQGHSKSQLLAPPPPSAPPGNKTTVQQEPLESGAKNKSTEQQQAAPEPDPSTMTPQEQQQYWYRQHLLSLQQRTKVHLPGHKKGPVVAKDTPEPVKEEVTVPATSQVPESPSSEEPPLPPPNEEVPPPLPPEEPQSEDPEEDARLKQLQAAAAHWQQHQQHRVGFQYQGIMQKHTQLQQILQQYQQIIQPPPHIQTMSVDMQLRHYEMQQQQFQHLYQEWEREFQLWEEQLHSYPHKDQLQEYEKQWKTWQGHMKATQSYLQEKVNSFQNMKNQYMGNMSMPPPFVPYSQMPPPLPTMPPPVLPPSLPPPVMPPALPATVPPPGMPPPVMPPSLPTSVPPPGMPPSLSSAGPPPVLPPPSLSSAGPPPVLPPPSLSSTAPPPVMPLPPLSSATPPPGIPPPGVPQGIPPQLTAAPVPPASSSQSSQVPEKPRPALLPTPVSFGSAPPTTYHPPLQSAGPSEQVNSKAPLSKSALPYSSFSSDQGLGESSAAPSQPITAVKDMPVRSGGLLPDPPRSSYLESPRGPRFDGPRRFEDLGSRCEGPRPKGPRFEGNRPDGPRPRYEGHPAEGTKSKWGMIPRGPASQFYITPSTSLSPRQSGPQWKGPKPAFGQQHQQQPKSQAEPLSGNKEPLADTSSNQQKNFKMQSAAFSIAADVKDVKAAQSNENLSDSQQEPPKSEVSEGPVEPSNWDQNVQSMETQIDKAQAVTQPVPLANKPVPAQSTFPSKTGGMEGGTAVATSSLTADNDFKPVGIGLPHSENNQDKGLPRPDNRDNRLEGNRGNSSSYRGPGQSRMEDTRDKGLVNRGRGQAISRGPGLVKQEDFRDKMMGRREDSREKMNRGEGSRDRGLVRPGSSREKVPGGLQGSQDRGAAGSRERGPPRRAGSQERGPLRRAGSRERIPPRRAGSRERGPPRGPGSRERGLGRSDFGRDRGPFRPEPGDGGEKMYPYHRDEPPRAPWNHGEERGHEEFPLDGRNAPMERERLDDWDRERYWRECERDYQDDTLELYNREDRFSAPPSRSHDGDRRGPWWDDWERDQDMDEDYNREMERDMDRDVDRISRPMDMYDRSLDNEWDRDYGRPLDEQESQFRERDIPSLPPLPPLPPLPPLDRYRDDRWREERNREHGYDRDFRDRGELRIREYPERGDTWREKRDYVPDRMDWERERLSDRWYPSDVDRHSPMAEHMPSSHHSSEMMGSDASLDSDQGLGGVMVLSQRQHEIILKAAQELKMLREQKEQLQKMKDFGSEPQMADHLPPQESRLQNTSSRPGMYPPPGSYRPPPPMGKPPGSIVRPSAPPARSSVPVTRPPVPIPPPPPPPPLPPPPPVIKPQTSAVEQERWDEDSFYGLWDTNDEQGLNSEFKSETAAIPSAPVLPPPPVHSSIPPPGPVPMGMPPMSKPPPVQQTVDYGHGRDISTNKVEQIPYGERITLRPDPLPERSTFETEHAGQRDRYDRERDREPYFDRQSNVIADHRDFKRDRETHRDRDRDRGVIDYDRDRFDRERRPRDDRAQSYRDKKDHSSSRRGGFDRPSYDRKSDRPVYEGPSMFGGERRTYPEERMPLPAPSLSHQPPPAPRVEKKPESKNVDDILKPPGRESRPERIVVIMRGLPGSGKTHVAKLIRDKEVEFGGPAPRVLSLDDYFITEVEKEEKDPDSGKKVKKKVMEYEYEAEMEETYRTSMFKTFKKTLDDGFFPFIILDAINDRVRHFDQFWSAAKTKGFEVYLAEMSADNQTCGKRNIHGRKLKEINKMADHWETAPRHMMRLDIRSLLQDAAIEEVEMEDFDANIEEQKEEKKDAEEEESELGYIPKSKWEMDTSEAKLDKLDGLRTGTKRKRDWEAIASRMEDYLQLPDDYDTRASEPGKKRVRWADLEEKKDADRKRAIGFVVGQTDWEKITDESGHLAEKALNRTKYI
Summary of the method: as §1

[8] = molecular target: YOD1 (UniProt Q5VVQ6)
YOD1, sequence (Q5VVQ6 whole entry, looked up): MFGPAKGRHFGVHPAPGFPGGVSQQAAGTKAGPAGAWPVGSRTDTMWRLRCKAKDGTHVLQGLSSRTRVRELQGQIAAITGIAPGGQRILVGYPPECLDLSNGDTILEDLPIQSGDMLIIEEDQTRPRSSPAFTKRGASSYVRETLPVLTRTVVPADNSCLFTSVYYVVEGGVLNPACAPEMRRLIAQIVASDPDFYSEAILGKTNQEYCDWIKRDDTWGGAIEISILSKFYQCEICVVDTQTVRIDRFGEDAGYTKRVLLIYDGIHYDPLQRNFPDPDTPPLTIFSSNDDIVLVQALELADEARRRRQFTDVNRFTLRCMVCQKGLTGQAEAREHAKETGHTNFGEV
Summary of the method: as §1

[9] = molecular target: YPEL5 (UniProt P62699)
Summary of the method: as §1

[10] = molecular target: YWHAB (UniProt P31946)
Summary of the method: as §1

[11] = molecular target: YWHAQ (UniProt P27348)
YWHAQ, sequence (P27348 whole entry, looked up): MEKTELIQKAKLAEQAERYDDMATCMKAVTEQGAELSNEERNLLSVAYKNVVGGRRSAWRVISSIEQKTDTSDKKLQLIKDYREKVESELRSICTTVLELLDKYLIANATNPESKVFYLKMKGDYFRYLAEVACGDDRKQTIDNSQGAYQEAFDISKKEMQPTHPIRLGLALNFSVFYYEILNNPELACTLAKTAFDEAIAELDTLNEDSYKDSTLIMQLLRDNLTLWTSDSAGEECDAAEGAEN
Summary of the method: as §1

[12] = molecular target: YWHAZ (UniProt E7ESK7)
Summary of the method: as §1

[13] = molecular target: YWHAZ (UniProt P63104)
Summary of the method: as §1

[14] = molecular target: YY1 (UniProt P25490)
YY1, sequence (P25490 whole entry, looked up): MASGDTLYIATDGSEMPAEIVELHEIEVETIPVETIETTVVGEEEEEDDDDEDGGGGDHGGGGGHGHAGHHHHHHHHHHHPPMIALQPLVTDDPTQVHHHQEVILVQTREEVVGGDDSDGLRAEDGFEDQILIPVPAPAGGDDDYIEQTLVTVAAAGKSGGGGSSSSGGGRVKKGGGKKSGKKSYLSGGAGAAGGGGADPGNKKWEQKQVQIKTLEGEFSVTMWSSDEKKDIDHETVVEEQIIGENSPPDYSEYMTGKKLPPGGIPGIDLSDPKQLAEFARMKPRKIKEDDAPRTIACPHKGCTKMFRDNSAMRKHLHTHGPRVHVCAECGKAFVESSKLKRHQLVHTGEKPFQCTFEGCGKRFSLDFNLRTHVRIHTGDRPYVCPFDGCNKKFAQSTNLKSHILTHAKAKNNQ
Summary of the method: as §1

[15] = molecular target: ZADH2 (UniProt Q8N4Q0)
Summary of the method: as §1

[16] = molecular target: ZBTB21 (UniProt Q9ULJ3)
Summary of the method: as §1

[17] = molecular target: ZBTB43 (UniProt O43298)
ZBTB43, sequence (O43298 whole entry, looked up): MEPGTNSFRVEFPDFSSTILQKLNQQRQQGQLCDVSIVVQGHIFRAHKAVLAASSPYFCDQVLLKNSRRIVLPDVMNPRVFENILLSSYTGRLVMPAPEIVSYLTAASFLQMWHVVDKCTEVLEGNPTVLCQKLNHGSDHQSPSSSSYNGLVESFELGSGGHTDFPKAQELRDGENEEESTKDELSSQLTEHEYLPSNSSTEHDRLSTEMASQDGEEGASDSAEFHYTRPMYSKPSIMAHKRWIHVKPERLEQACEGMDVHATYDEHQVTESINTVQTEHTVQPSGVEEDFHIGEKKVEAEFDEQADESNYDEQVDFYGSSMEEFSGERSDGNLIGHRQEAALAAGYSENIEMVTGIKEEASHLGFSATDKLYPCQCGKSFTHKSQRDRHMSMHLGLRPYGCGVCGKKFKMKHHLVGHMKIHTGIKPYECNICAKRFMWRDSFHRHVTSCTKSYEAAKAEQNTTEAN
Summary of the method: as §1

[18] = molecular target: ZC3H18 (UniProt Q86VM9)
ZC3H18, sequence (Q86VM9 whole entry, looked up): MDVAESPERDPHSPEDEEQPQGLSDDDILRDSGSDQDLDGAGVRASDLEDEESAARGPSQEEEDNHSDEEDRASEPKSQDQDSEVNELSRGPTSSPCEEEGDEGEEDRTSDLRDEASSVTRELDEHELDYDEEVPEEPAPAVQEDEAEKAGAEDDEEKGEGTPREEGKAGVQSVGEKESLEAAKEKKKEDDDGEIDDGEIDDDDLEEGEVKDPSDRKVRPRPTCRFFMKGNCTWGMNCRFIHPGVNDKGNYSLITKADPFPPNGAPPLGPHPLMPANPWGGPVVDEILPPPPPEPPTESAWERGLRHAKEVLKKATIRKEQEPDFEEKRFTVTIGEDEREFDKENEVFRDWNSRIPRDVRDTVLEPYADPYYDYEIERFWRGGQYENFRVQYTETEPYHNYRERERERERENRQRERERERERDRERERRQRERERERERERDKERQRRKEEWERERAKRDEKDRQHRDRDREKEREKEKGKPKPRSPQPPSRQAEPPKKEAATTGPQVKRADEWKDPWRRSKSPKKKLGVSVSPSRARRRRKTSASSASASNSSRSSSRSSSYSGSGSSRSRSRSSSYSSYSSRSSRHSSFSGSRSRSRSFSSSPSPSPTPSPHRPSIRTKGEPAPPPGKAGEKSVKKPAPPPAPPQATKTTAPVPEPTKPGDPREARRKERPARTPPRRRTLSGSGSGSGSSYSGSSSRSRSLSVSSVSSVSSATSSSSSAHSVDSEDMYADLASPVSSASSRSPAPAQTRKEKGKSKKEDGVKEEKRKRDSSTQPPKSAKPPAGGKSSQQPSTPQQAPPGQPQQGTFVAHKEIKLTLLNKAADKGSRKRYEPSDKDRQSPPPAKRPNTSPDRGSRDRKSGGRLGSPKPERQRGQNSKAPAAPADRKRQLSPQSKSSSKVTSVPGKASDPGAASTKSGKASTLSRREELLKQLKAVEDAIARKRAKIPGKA
Summary of the method: as §1

[19] = molecular target: YBX1 (UniProt C9J5V9)
Summary of the method: as §1

[20] = molecular target: ZBTB17 isoform 2 (UniProt Q13105)
Summary of the method: as §1

Measured: log2 fold change

YAE1, sequence (Q9NRH1 whole entry, looked up): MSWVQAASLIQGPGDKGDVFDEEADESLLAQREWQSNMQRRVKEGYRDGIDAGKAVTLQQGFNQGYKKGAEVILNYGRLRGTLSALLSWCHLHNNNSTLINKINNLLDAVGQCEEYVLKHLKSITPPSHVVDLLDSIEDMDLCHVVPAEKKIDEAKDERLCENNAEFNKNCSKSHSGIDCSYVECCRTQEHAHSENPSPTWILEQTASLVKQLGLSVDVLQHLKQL

C[C@@H]1COCCN1c1cc(C2(S(C)(=O)=O)CC2)nc(-c2cccc3[nH]ccc23)n1
inactive: [1] -0.039 | [2] -0.368 | [3] -0.035 | [4] 0.095 | [5] 0.019 | [6] 0.076 | [7] 0.015 | [8] 0.055 | [9] -0.079 | [10] 0.025 | [11] 0.074 | [12] 0.165 | [13] 0.011 | [14] 0.02 | [15] 0.22 | [16] -0.101 | [17] -0.088 | [18] -0.008

COc1cc(C(=O)O)ccc1NC(=O)[C@@H]1N[C@@H](CC(C)(C)C)[C@](C#N)(c2ccc(Cl)cc2F)[C@H]1c1cccc(Cl)c1F [idasanutlin]
active: [9] 0.491
inactive: [1] 0.124 | [19] 0.131 | [2] 0.159 | [3] 0.041 | [4] -0.049 | [5] -0.051 | [6] -0.008 | [7] -0.026 | [8] -0.038 | [10] -0.053 | [11] -0.084 | [12] -0.061 | [13] -0.026 | [14] 0.077 | [15] -0.235 | [16] 0.026 | [17] 0.002 | [18] 0.23

C/C(=N\NC(=O)c1cccc(S(=O)(=O)N2CCOCC2)c1)c1cc(Cl)ccc1O
active: [15] 0.372
inactive: [1] -0.051 | [19] 0.233 | [2] -0.242 | [3] 0.072 | [4] -0.06 | [5] 0.016 | [6] -0.067 | [7] 0.03 | [8] 0.053 | [9] 0.032 | [10] 0.005 | [11] 0.204 | [12] -0.037 | [13] 0.061 | [14] 0.072 | [16] 0.068 | [17] 0.02 | [18] 0.01

CN(CCOc1ccc(C[C@@H]2SC(=O)NC2=O)cc1)c1ccccn1 (racemic) [rosiglitazone]
inactive: [1] 0.062 | [2] -0.074 | [3] 0.013 | [4] 0.005 | [5] 0.003 | [6] 0.027 | [7] 0.047 | [8] 0.029 | [9] -0.048 | [10] 0.038 | [11] 0.012 | [12] 0.019 | [13] 0.008 | [14] -0.015 | [15] 0.063 | [20] 0.063 | [16] 0.103 | [17] 0.052 | [18] -0.036

CC(C)C[C@@H](C=O)NC(=O)[C@H](CC(C)C)NC(=O)[C@H](CC(C)C)NC(=O)OCc1ccccc1
inactive: [1] 0.007 | [2] 0.083 | [3] 0.068 | [4] -0.016 | [5] -0.012 | [6] 0.02 | [7] 0.028 | [8] 0.045 | [9] 0.05 | [10] -0.003 | [11] -0.184 | [12] 0.019 | [13] -0.098 | [14] 0.091 | [15] -0.045 | [16] -0.013 | [17] 0.05 | [18] -0.042

Cc1cccc(-c2[nH]c(C(C)(C)C)nc2-c2ccc3nccnc3c2)n1
inactive: [1] 0.019 | [19] -0.03 | [2] -0.11 | [3] 0.008 | [4] -0.067 | [5] -0.073 | [6] 0.047 | [7] 0.043 | [8] 0.026 | [9] 0.097 | [10] 0.021 | [11] 0.05 | [12] -0.064 | [13] 0.009 | [14] 0.039 | [15] -0.004 | [16] -0.03 | [17] -0.04 | [18] -0.029

CCCc1cc(C)[nH]c(=O)c1CNC(=O)c1cc(-c2ccnc(N3CCN(C)CC3)c2)cc2c1cnn2C(C)C
inactive: [1] -0.083 | [2] 0.055 | [3] 0.075 | [4] -0.036 | [5] -0.005 | [6] -0.067 | [7] 0.083 | [8] -0.017 | [9] 0.014 | [10] -0.031 | [11] 0.241 | [12] -0.393 | [13] 0.056 | [14] -0.006 | [15] 0.004 | [20] -0.158 | [16] -0.008 | [18] -0.011

O=C1NC(=NCc2cccs2)S/C1=C\c1ccc2ncccc2c1
inactive: [1] -0.018 | [19] -0.002 | [2] -0.115 | [3] 0.094 | [4] -0.006 | [5] -0.008 | [6] 0.042 | [7] 0.057 | [8] 0.066 | [9] -0.021 | [10] 0.023 | [11] -0.201 | [12] -0.13 | [13] -0.154 | [14] -0.014 | [15] 0.042 | [16] -0.024 | [17] -0.081 | [18] 0.003

C[C@@H](Oc1cc(-c2cnn(C3CCNCC3)c2)cnc1N)c1c(Cl)ccc(F)c1Cl [crizotinib]
active: [3] -0.576
inactive: [1] -0.018 | [19] 0.028 | [2] 0 | [4] 0.054 | [5] 0.081 | [6] -0.081 | [7] -0.08 | [8] -0.052 | [9] 0.019 | [10] 0.017 | [11] 0.026 | [12] 0.081 | [13] 0.008 | [14] -0.021 | [15] 0.127 | [16] -0.1 | [17] -0.077 | [18] -0.042

O=C(O)c1ccc2c(c1)nc(Nc1cccc(Cl)c1)c1ccncc12 [silmitasertib]
inactive: [1] -0.009 | [2] 0.125 | [3] 0.004 | [4] -0.006 | [5] 0 | [6] 0.02 | [7] -0.009 | [8] 0.021 | [9] 0.116 | [10] -0.014 | [11] 0 | [12] -0.065 | [13] -0.078 | [14] 0.057 | [15] 0.053 | [20] 0.023 | [16] 0.104 | [18] 0.135

O=C1NC(=O)/C(=C\c2ccc3nccnc3c2)S1
inactive: [1] -0.037 | [2] -0.009 | [3] -0.09 | [4] 0.04 | [5] 0.009 | [6] 0.025 | [7] 0.046 | [8] 0.129 | [9] -0.002 | [10] 0.023 | [11] 0.003 | [12] -0.01 | [13] -0.012 | [14] 0.004 | [15] -0.05 | [20] 0.171 | [16] 0.156 | [17] -0.054 | [18] 0.035

COc1ccc(Cn2ccc3ccc(C(=O)NO)cc32)cc1
inactive: [1] 0.013 | [19] -0.033 | [2] -0.019 | [3] 0.072 | [4] -0.098 | [5] -0.065 | [6] -0.019 | [7] 0.018 | [8] 0.037 | [9] -0.269 | [10] -0.028 | [11] 0.3 | [12] 0.006 | [13] -0.002 | [14] 0.069 | [15] 0.008 | [16] 0.026 | [17] 0.094 | [18] -0.009

CO[C@H]1C[C@@H]2CC[C@@H](C)[C@@](O)(O2)C(=O)C(=O)N2CCCC[C@H]2C(=O)O[C@H]([C@H](C)C[C@@H]2CC[C@H](n3cnnn3)[C@H](OC)C2)CC(=O)[C@H](C)/C=C(\C)[C@@H](O)[C@@H](OC)C(=O)[C@H](C)C[C@H](C)/C=C/C=C/C=C/1C [zotarolimus]
inactive: [1] 0 | [2] -0.048 | [3] 0.053 | [4] 0.015 | [5] 0.006 | [6] -0.026 | [7] -0.001 | [8] 0.05 | [9] 0.05 | [10] 0.015 | [11] 0.196 | [12] -0.072 | [13] 0.107 | [14] -0.01 | [15] 0.07 | [16] 0.004 | [17] -0.036 | [18] 0.041

NC(=O)c1cnc(N[C@@H]2CCCC[C@@H]2N)nc1Nc1cccc(-n2nccn2)c1
inactive: [1] -0.038 | [19] -0.031 | [2] 0.048 | [3] -0.114 | [4] 0.091 | [5] -0.016 | [6] -0.088 | [7] -0.034 | [8] -0.061 | [9] -0.019 | [10] -0.05 | [11] 0.172 | [12] -0.186 | [13] 0.108 | [14] -0.037 | [15] -0.025 | [16] -0.044 | [17] 0.092 | [18] -0.221

Cn1c2cc(S(C)=O)sc2c2cnn(Cc3cccc(N)c3)c(=O)c21 (centres undefined)
inactive: [1] 0.046 | [2] 0.183 | [3] 0.053 | [4] -0.06 | [5] 0.043 | [6] -0.097 | [7] -0.057 | [8] -0.04 | [9] 0.132 | [10] -0.068 | [11] -0.167 | [12] 0.101 | [13] -0.115 | [14] 0.045 | [15] -0.013 | [16] 0.049 | [17] 0.017 | [18] 0.135

— the supplement of paper PMC10849652
